Results filed as inconclusive are left out. Values without a mark were called inactive. Active and inactive are the calls of the source. Calls follow the shape of the dose curve; as a rule, active = well fitted inhibition curve with a large enough effect; inconclusive = small, poorly fitted or top-dose-only effect; inactive = flat fitted curve, though single readings scatter.

The assay concerns the target Luciferin 4-monooxygenase (Photinus pyralis) (UniProt P08659). Kind of assay: qHTS screen for small molecules that inhibit ELG1-dependent DNA repair: SAR in Biochemical Luciferin Assay. Particulars: purified firefly luciferase, luciferin luminescence counter-screen; series mostly up to 57.5 µM; activity change, negative = inhibition: at the top concentration. From the text: Cancer cells divide rapidly compared to normal cells in the body. During cell division, cancer cells need to duplicate their genome by DNA replication. The failure of genome duplication leads to cancer cells' death. Therefore, inhibitors of DNA replication could specifically kill cancer cells. Based on this concept, many chemotherapeutic agents were developed and have been used to treat cancer patients. However, there are a limited number of agents available in the clinical setting, and some of those that do exist have low efficacy and severe side effects. Therefore, if we can find the compounds that effectively block DNA replication either by directly damaging DNA or by inhibiting other cellular mechanisms, the options for cancer treatment will be broadened. With this in mind, we developed a quantitative high-throughput ELG1-luciferase reporter gene assay. Small molecules that specifically block ELG1 function in response to DNA damage can be identified by monitoring the suppression of luciferase activity. Since ELG1 defines a pathway for repairing DNA damage, agents blocking ELG1 function can be used to sensitize cancer cells to chemotherapeutic agents whose mechanism of action involves the induction of DNA damage. This counter assay is a luciferase assay, that following treatment with putative ELG1 antagonists, aims to eliminate luciferase enhancers/inhibitors. NIH Molecular Libraries Probe Production Network [MLPCN] NIH Chemical Genomics Center [NCGC] MLPCN Grant: R03 MH092164 Assay Provider: Kyungjae Myung, NHGRI, NIH
3 uL of substrate reagent will be pipetted into each well in 1536-well white, solid-bottom plates using a FRD dispenser, followed by addition of 23 nL of DMSO or compounds by pintool. After compound addition, 1 µL of luciferase will be added into the wells. The plates will be read in a ViewLux CCD-based plate reader.
In general terms: Quantitative high-throughput screening tests each substance at several concentrations.
Consider `Cc1csc(CNc2ncnc3ccc(-c4ccoc4)cc23)c1`, for which the “activity change, negative = inhibition” value is -18.3%.

`O=c1[nH]c(-c2ccc(-c3cccc(Cl)c3)o2)nc2ccccc12`: the Potency is 461 nM (active). Regarding `CC(/C=C/C(=O)NO)=C\[C@@H](C)C(=O)c1ccc(N(C)C)cc1`, the “activity change, negative = inhibition” value was -28.1%. On the same count and under the same terms, the result for `OCC1OC(n2cnc3c(=S)nc[nH]c32)C(O)C1O` (stereo not given) reads 4.5%; that for `COc1ccc(C2=Nn3c(nnc3-c3ccccc3OC)SC2)cc1OC`, 6.27%; that for `COc1cc2c(cc1OC)C1C(=O)c3c(O)cc4c(c3OC1CO2)C=CC(C)(C)O4` (stereo not given), -5.2%. `CN(C)c1cccc(-c2ccnc(N3CCC(C(N)=O)CC3)n2)c1`: the Potency is 16400 nM (active). Consider `O=C(COc1ccccc1F)Nc1ccc(-c2nc3ccccc3s2)cc1`, for which the “activity change, negative = inhibition” value was -25.4%. Still for that read-out and setting: to `CS[C@@H]1SC[C@H]2C(=O)N(C)C(C(C)C)C(=O)OC[C@@H](NC(=O)c3cnc4ccccc4n3)C(=O)N[C@@H](C)C(=O)N(C)[C@H]1C(=O)N(C)C(C(C)C)C(=O)OC[C@@H](NC(=O)c1cnc3ccccc3n1)C(=O)N[C@@H](C)C(=O)N2C` (stereo not given in full) belongs -3.21%. Consider `COc1ccc(OC)c(-c2nnc3n2N=C(c2ccc(OC)c(OC)c2)CS3)c1`, for which the “activity change, negative = inhibition” value is 4.84%.

Take `CN(Cc1ccco1)c1ncnc2ccc(-c3cccc(Cl)c3)cc12`: the “activity change, negative = inhibition” value is -10.7%. As for `c1cncc(CNc2ncnc3ccc(-c4ccoc4)cc23)c1`, the “activity change, negative = inhibition” value is -6.33%. On to `N#Cc1ccc(-c2ccc(-c3nc4ccccc4c(=O)[nH]3)o2)cc1`, for which the “activity change, negative = inhibition” value was 0.924%.

`Cc1nc(Nc2nc3ccccc3o2)nc2c1CCCC2`: the Potency was 651 nM (active). For `O=C(Nc1ccccn1)c1sc2ccccc2c1Cl`, the Potency was 164 nM (active).

The record behind these values is PubChem BioAssay AID686933 (National Center for Advancing Translational Sciences (NCATS), 2013).
